High-throughput results deposited in PubChem BioAssay by National Center for Advancing Translational Sciences (NCATS).
Compounds with a hit are over-represented: about 12% of the library has one in this group of screens.
G9a block = qHTS Assay for Inhibitors of Histone Lysine Methyltransferase G9a; Histone-lysine N-methyltransferase EHMT2 (Homo sapiens), Q96KQ7; G9a H3K9 monomethylation, AlphaScreen, 2 h; Potency, µM (highest dose often 102 µM), inactives show at the top dose activity, negative = inhibition, hits mostly inhibitors; 350,000 compounds, 8.8% hits; further: on the % scale 0 is the no-effect control and ±100 the full control effect; nearly all actives have a fitted effect of over 75% in size
Target sequence (Q96KQ7 913-1193 limits assumed): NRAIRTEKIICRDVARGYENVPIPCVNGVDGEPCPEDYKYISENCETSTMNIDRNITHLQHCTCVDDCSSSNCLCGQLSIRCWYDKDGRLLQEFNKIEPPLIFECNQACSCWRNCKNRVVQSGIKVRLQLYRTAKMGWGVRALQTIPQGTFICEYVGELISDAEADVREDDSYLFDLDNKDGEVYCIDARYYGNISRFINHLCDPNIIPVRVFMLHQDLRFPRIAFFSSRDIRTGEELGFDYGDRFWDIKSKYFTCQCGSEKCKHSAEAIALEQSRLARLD
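Readings reflect AlphaScreen signal from monomethyl-H3K9 antibody detection. HMT at 20 nM; substrate b-H3K9 500 nM; cofactor SAM 20 uM; 2 h RT reaction; compounds tested as titrations in qHTS with 15 min preincubation.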
Sfp inh = qHTS Assay for Inhibitors of Bacillus subtilis Sfp phosphopantetheinyl transferase (PPTase); 310,000 compounds, 3.5% hits; Biochemical Sfp PPTase activity, qHTS; Potency, µM, for inactives: largest response in the series, negative = inhibition, usual class: inhibitors; 4'-phosphopantetheinyl transferase ffp (Bacillus subtilis), Q9F4F7;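 further: the enzyme is Sfp with the accession as filed and its product quenches rhodamine fluorescence; 0% = enzyme reaction without inhibitor and -100% = no enzyme wells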
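Step 1, compound plus 15 nM Sfp-PPTase, 15 min, room temperature. Step 2, add rhodamine-CoA (5 uM) and BHQ-2-YbbR (12.5 uM). Step 3, read 525/598 nm fluorescence at 0 and 30 min.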
JMJD2A Tudor = qHTS Assay for Inhibitors of JMJD2A-Tudor Domain; 390,000 compounds, 4.4% hits; AlphaScreen JMJD2A-Tudor / H3K4me3 peptide binding; Lysine-specific demethylase 4A (Homo sapiens), O75164; Potency, µM (doses to about 114 µM), without a hit: at the top dose activity change, negative = inhibition, actives largely listed as inhibitors; further: on the % scale 0 is the no-effect control and ±100 the full control effect; nearly all actives have a fitted effect of over 50% in size
HP1b chromo inh = HTS for Inhibitors of HP1-beta Chromodomain Interactions with Methylated Histone Tails. Chromobox protein homolog 1 (Homo sapiens), P83916. AlphaScreen HP1-beta / biotin-H3K9me3 peptide binding. 390,000 compounds, 0.56% hits. AID 540317, 2011. Potency, µM (doses to about 114 µM), without a hit: at the highest dose activity change, negative = inhibition, usual class: inhibitors; further: nearly all actives have a fitted effect of over 70% in size
Target sequence (P83916 whole entry, looked up): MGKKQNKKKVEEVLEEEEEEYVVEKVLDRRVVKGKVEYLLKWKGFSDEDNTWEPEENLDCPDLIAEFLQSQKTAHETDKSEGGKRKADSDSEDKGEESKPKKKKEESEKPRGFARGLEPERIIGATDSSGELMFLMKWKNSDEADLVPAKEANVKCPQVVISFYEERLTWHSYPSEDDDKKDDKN
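AlphaScreen: HP1-beta (50 nM) preformed 30 min with biotin-H3(1-18)K9me3 peptide (50 nM) in PBS pH 7.4, 0.01% Tween-20. Compound added for 30 min at RT, then streptavidin donor/nickel chelate acceptor beads (10 ug/mL) for 30 min.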
BAZ2B block = qHTS Assay for Inhibitors of BAZ2B | Bromodomain adjacent to zinc finger domain protein 2B (Homo sapiens), Q9UIF8 | AlphaScreen BAZ2B-H3K14Ac peptide displacement | Potency, µM (top dose mostly 114 µM), inactives show at the top dose activity change, negative = inhibition, most hits filed as inhibitors | 360,000 compounds, 4.4% hits | AID 504333, 2011; further: on the % scale 0 is the no-effect control and ±100 the full control effect; nearly all actives have a fitted effect of over 60% in size
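AlphaScreen luminescence quantifies BAZ2B engagement of H3K14Ac peptide; the protein and biotinylated peptide are both at 50 nM final, buffer PBS pH 7.4 with 0.01% Tween-20, all steps at room temperature.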
Active calls of the source: *; ? = inconclusive; nt = no result given; [ ] = remark or other dose. The call rests on the fitted dose curve; in most records, active means well fitted curve in the direction sought with a large enough effect; inconclusive means small, poorly fitted or top-dose-only effect, or another doubt; inactive means no such curve, though single readings can be large; an effect the other way counts as inactive or inconclusive. Potency means the concentration at half of the fitted maximal effect.

SMILES	G9a block	Sfp inh	JMJD2A Tudor	HP1b chromo inh	BAZ2B block
O=C(CCN1c2ccccc2Sc2ccccc21)OCC(=O)N1CCN(C(=O)c2ccco2)CC1	?	10.8%	?	?	50.1µM*
COc1cc2ccccc2cc1C(=O)NC(=S)Nc1nnn(C)n1	30.0%[59 µM]	21.3%	-25.3%	28.7%	-2.5%
CC(C)OC(=O)C1Cc2ccccc2CN1S(=O)(=O)c1cccs1 (centres undefined)	79.4µM*	7.3%	-7.6%	40.5%	?
CCOC(=O)C1Nc2ccc(C(=O)O)cc2C2C=CCC12 (centres undefined)	23.8%[0.501 µM]	22.4µM*	3.98µM*	7.94µM*	39.8µM*
O=C(CSc1ncccn1)Nc1ncc(C(F)(F)F)cc1Cl	20µM*	?	5.5%	40.5%	-16.4%
CCN(C(=O)COC(=O)CSc1ccc(C)cc1C)c1c(N)n(Cc2ccccc2)c(=O)[nH]c1=O	nt	nt	-7.4%	32.0%	nt
Nn1c(-c2ccccn2)nnc1-c1ccccn1	15.6%[12.7 µM]	1.6%	79.4µM*	39.8%	31.6µM*
CCN(CC)c1ccc(NC(=O)c2c(C)nn(-c3ccc(F)cc3)c2-n2cccc2)c(C)c1	3.16µM*	nt	31.6µM*	-21.2%	35.5µM*
COc1ccc(CN2CCNC(=O)C2CC(=O)N(C)Cc2nccs2)cc1OC (centres undefined)	nt	-12.6%	-15.8%	28.1%	0.1%
N/C(=N\OC(=O)c1ccc2ccccc2c1)c1ccccn1	-21.5%	8.5%	-2.1%	20.4%	-9.9%
CCOc1ccc2[nH]c(=O)c(CN(Cc3ccco3)Cc3nnnn3Cc3ccccc3)cc2c1	?	2.0%	-19.6%	22.1%	-26.5%
Cc1nc(NCc2ccco2)c2oc3ccccc3c2n1	?	-3.0%	-24.8%	27.2%	?
COc1ccc(-c2csc(-c3ccccc3)n2)c(OC)c1	37.9%	0.1%	51.0%	169.1%	76.9%
O=C(NCCCCc1ccccc1)C12CN(Cc3ccccc3)CC1C(c1cccc([N+](=O)[O-])c1)=NO2 (centres undefined)	?	8.4%	-35.4%	-21.8%	-26.4%
COc1ccc(N2CCN(C(CNC(=O)C(=O)NC3CCCC3)c3ccco3)CC2)cc1 (centres undefined)	7.08µM*	nt	-6.2%	19.8%	-20.9%
O=C(NCCN1CCc2ccccc2C1)C1CCN(S(=O)(=O)N2CCCCC2)CC1	50.1µM*	?	?	0.8%	?
CC(C)=NNc1nc(-c2ccc(N3C(=O)CCC3=O)cc2)cs1	?	20µM*	-12.8%	13.1%	?
O=S(=O)(CCN1CCN(c2ccccc2O)CC1)c1cc(Cl)ccc1Cl	44.7µM*	nt	-22.1%	21.9%	0.9%
Cc1cccc(N2C(=O)CSC23C(=O)N(Cc2cccc(F)c2)c2ccccc23)c1 (centres undefined)	-4.4%[59 µM]	nt	-6.2%	24.0%	-18.3%
COC(=O)c1c(NC(C)=O)sc2c1CCCCC2	8.91µM*	56.2µM*	-12.5%	-13.4%	?
Cc1ccc(-c2nnc(COC(=O)c3cccs3)o2)cc1	45.1%	2.9%	31.6%	70.1%	20.6%
Cc1c(C(=O)NCCCN2CCOCC2)sc2nc(-c3ccc(F)cc3)cn12	6.8%[59 µM]	0.4%	-12.9%	14.5%	-0.5%
COC(=O)c1ccccc1NC(=O)c1nc(S(=O)(=O)Cc2ccccc2)ncc1Cl	-6.3%	-10.5%	-21.5%	9.8%	-19.6%
CCCc1nc(N)sc1C(=O)OCC	?	-17.6%	-5.0%	13.7%	1.2%
CCCCCSc1nc2c(c(=O)[nH]c(=O)n2C)n1C(C)C	39.8µM*	-6.5%	-8.5%	8.9%	8.4%
COc1c2occc2c(OC)c2c(=O)cc(C(F)(F)C(F)(F)F)oc12	6.7%[59 µM]	32.7%	-6.5%	34.4%	-1.9%
Cc1ccc(NS(=O)(=O)c2cccc(C(=O)NNC(=O)c3cccn3C)c2)c(C)c1	nt	11.3%	?	-5.8%	44.7µM*
CCCCC(=O)N1C/C=C\[C@H](c2ccc(OC)cc2)N(Cc2ccc(F)cc2)C(=O)[C@@H]1C	nt	nt	-23.2%	29.6%	nt
Cc1c(N(C)S(=O)(=O)c2cccc(C(=O)NCC3CCCO3)c2)c(=O)n(-c2ccccc2)n1C (centres undefined)	-7.8%[0.501 µM]	nt	1.4%	13.3%	20.0%
CCCN1CCC(=O)N([C@H](CSc2ccc(C)cc2)CC(C)C)CC1	2.9%[59 µM]	-7.6%	-16.9%	34.1%	-1.3%
